Measured values as given in ChEMBL document CHEMBL3988442, “University of Dundee, Small-Polar-MMV Screening Library” (2021).

What follows are compounds tested against T1, Aspartate--tRNA(Asp/Asn) ligase (Mycobacterium tuberculosis (strain ATCC 25618 / H37Rv)) (UniProt P9WFW3) (assay: Assay for Asp RNA synthetase-1 from Mycobacterium tuberculosis). Conditions: 30 µM.
T1 sequence (whole entry): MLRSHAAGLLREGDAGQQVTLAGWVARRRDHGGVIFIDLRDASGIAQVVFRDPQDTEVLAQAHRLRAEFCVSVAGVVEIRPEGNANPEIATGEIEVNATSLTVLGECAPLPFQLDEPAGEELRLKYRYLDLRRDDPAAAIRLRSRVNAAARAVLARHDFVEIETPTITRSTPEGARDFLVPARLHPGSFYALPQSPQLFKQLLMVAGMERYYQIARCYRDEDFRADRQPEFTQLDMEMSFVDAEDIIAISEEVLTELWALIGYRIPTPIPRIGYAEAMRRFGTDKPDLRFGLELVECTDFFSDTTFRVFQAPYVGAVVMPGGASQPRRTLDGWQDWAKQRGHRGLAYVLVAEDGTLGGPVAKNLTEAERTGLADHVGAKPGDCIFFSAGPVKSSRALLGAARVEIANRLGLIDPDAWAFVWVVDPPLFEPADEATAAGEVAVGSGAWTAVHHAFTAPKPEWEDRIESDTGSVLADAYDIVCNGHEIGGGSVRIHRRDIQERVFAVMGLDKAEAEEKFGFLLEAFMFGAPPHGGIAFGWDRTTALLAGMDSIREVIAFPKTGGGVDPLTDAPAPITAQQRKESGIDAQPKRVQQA
Type: functional
Design: scale not given: in the data most compounds retested in dose-response had high values
`CC(CNCc1ccncc1)Oc1ccccn1` (stereo not given) showed a Percent Effect of -2.38%.
`N#Cc1cn(C2CC2)c(=O)n(CC(O)c2ccc(OC(F)F)cc2)c1=O` (stereo not given) gave a Percent Effect of 1.23%.
`Cc1ccc(C2COCCN2C(=O)c2ccc(N(C)C)cc2)o1` (stereo not given) was tested, and the Percent Effect was -0.816%.
For `O=C(CCc1cccnc1)N(Cc1ccsc1)CC1CCCO1` (stereo not given), the Percent Effect was -1.24%.
`CSCCC1c2nc[nH]c2CCN1Cc1cc(Cl)ccc1O` (stereo not given) was tested, and the Percent Effect was 0.954%.
Work on `Cc1cnn(C2CN(Cc3ccc4c(c3)OCCO4)C2)c1` yielded a Percent Effect of 2.19%.
With `Cc1ccc(C#N)c(N2CCC(c3nccn3Cc3cscn3)CC2)n1` the Percent Effect was 2.26%.
With `O=C(C1CC(=O)N(C2CCCC2)C1)N1CCN(CCn2cccc2)CC1` (stereo not given) the Percent Effect was -2.4%.
`c1cn(Cc2nnc(C3CCN(c4nccs4)CC3)n2C2CC2)cn1` showed a Percent Effect of -3.69%.
In the case of `Cc1cn2c(n1)CCC(NC(=O)CCC(F)(F)F)C2` (stereo not given), the Percent Effect is reported as -0.225%.
`CSC(C)(C)CNC(=O)NCCC1CCN(C)CC1` gave a Percent Effect of -1.57%.
`CCn1cc(CN(C)C(=O)c2cccc(CCC(C)(C)O)c2)cn1` showed a Percent Effect of -0.126%.
Work on `Cc1nn(CCO)c(C)c1CNC1CCC(C)(C)c2ccccc21` (stereo not given) yielded a Percent Effect of -0.793%.
`Cc1cccc(NC(=O)[C@@H]2CCCN2CC(=O)N2CCCCCC2)n1` showed a Percent Effect of -2.13%.
Compound `CCS(=O)(=O)c1ccc(N2CCC(NC(=O)c3cnn(C)c3)CC2)cc1` has a Percent Effect of -0.471%.
Work on `CCn1cnnc1CNC(=O)N1CCN(Cc2ccccc2)CC1` yielded a Percent Effect of -0.692%.
Compound `COc1ccc(CNC(C)c2cccc(Cl)c2)c(OC)c1OC` (stereo not given) has a Percent Effect of -3.05%.
Work on `CC(C)CN1CCCn2nc(CNC(=O)CCCc3cn[nH]c3)cc2C1` yielded a Percent Effect of -0.885%.
Work on `Cc1ccc(Nc2nccc(C3CCCN(CC(=O)N(C)C)C3)n2)nc1` (stereo not given) yielded a Percent Effect of -2.93%.
For `Cc1n[nH]c(C)c1NC(=O)CN1CCOC(Cn2cccn2)C1` (stereo not given), the Percent Effect was -0.605%.
